The text below walks through data of PubChem BioAssay (NCATS).

SMILES strings stand for the structures. A number with no mark means an inactive call. Inconclusive results are not listed. Active and inactive are the calls of the source. Unless noted, the call rests on the fitted dose curve; in most records, active means well fitted curve in the direction sought with a large enough effect; inconclusive means small, poorly fitted or top-dose-only effect, or another doubt; inactive means no such curve, though single readings can be large; an effect the other way counts as inactive or inconclusive.

In test [1] the test system is Zika virus NS2B-NS3 protease. As to the kind of experiment: Primary screen GU AMC qHTS for Zika virus inhibitors (AID 1347154). Further: nearly all actives have a fitted effect of over 70% in size. In a few lines:
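Fluorogenic AMC-substrate cleavage by noncovalent NS2B-NS3 protease complex (25 nM, pH 8.0 Tris buffer with Tween 20) followed for 15 minutes at room temperature (~20% conversion). Percent inhibition from ex340/em450 signal change, fitted by 4-parameter Hill equation.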

Test [2] deals with Glucocorticoid receptor (Homo sapiens) (UniProt P04150). As to the kind of experiment: GR-GFP Redistribution (AID 450;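 active means compounds whose dose series gives a full or clear partial fitted curve of increased nuclear translocation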; further: potency means the concentration at half of the fitted maximal effect). To be noted: U2OS GR-GFP nuclear translocation, laser cytometry, 2 h.
Chain of Glucocorticoid receptor (Homo sapiens) (P04150 whole entry, looked up, the tested form may be a part): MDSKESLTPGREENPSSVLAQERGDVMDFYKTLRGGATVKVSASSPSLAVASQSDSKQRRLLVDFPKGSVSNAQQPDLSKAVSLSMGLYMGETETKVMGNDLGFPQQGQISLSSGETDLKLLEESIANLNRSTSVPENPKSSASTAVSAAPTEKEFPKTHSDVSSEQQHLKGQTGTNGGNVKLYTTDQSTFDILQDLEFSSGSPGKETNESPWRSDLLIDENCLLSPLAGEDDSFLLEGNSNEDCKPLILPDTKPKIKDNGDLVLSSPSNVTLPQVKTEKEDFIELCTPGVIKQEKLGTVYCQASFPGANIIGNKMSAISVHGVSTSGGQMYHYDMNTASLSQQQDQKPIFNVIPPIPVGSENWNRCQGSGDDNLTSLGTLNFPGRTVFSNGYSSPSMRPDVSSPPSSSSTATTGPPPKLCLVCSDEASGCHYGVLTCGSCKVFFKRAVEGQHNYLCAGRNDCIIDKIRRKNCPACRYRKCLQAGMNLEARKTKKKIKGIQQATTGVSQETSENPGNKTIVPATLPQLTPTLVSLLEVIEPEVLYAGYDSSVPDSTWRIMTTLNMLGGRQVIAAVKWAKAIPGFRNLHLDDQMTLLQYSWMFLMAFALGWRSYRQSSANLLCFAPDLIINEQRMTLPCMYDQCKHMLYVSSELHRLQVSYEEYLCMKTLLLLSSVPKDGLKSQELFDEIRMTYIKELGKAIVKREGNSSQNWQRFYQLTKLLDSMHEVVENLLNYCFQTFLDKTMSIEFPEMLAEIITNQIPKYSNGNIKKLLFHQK
Test [3] shares this target. As to the kind of experiment: GR-EFC Redistribution (AID 451; calls by dose curve; further: potency means the concentration at half of the fitted maximal effect). The note with it: CHO-K1 GR-EFC translocation, beta-gal luminescence, 2 h. In outline: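 Translocation of GR-ED fusion to nuclear EA restores b-gal, read by luminescence after 1 h room-temperature detection. Engineered CHO-K1 biosensor cells, 1,000/well, exposed 2 h at 37 C to titrations up to 46 uM final.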

The target in test [4] is DNA dC->dU-editing enzyme APOBEC-3G (Homo sapiens) (UniProt Q9HC16). As to the kind of experiment: qHTS for inhibitors of Vif-A3G interactions: Validation (AID 588379). In outline: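 Yellow fluorescence (Ex 488, Em 500-530) of Vif-coexpressing HeLa A3G-eYFP cells, scanned by Acumen cytometer, reports blocked A3G degradation. Cells plated at 700/well overnight at 37 deg C before compound addition, then a further overnight compound incubation at 37 deg C.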
Chain of DNA dC->dU-editing enzyme APOBEC-3G (Homo sapiens) (Q9HC16 whole entry, looked up): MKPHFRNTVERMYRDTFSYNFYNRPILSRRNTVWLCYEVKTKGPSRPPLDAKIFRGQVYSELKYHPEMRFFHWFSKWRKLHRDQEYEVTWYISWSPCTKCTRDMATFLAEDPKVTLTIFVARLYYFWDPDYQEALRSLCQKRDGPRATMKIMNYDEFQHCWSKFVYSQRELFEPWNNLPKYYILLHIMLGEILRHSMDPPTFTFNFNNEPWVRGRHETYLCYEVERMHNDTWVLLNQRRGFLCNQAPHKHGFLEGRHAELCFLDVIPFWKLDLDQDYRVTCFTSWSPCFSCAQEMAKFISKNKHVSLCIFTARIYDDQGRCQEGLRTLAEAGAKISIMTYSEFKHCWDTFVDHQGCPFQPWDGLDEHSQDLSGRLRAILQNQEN
In general terms: In qHTS, concentration-response curves come from the screen itself.

Test [5] has as its system Zika virus NS2B-NS3 protease (linked construct). As to the kind of experiment: Primary screen NINDS Rhodamine qHTS for Zika virus inhibitors (AID 1347160). Further: nearly all actives have a fitted effect of over 55% in size. Further: potency means the concentration at half of the fitted maximal effect. In a few lines:
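Single-chain NS2B-NS3 protease, 25 nM, pH 8.0; compounds preincubated 15 min. Activity: Rhodamine110 release from 1.5 microM substrate over 15 min, room temperature, data fitted to 4-parameter Hill.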

Test [6] is described as follows: OV-KATE Cancer Cell Toxicity qHTS against the NCATS CANVASS Library (AID 1347345). In a few lines: (§1)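 Viability was assessed by adding CellTiter-Glo reagent to treated cultures and reading luminescence after 15min at room temperature. Treatment lasted 72 h at 37 degrees C/5% CO2, using an 11-point series on 1000 cells/well.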
A short description of test [7]: HPAF-II Cancer Cell Toxicity qHTS against the NCATS CANVASS Library (AID 1347346). Further: series mostly up to about 38 µM; nearly all actives have a fitted effect of over 55% in size. In a few lines:
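First, HPAF-II cells are plated (1000 cells/well) and held 4 h at 37 degrees C. Next, compounds are pin-transferred as an 11-point series. After 72 h, CellTiter-Glo is added and luminescence measured.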

Test [8] in a line: OV-SAHO Cancer Cell Toxicity qHTS against the NCATS CANVASS Library (AID 1347348). Further: series mostly up to about 38 µM; nearly all actives have a fitted effect of over 55% in size. In outline:
as §1

Test [9] in a line: Panc-1005 Cancer Cell Toxicity qHTS against the NCATS CANVASS Library (AID 1347349). Further: series mostly up to about 38 µM; nearly all actives have a fitted effect of over 60% in size. In outline:
as §1

The nature of test [10]: COV-362 Cancer Cell Toxicity qHTS against the NCATS CANVASS Library (AID 1347352). Further: series mostly up to about 38 µM. In a few lines:
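First, 1000 cells go into each well and rest for 4 hours. Next, an 11-point dilution range is pinned in. Plates then incubate 72 hours before CellTiter-Glo addition and luminescence reading.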

Test [11] can be described thus: A2780 Cisplatin Sensitive Ovarian Cancer Cell Toxicity qHTS against the NCATS CANVASS Library (AID 1347353). Further: nearly all actives have a fitted effect of over 60% in size. In a few lines:
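Cells are plated at 750 per well and rest for 4 hours. Compounds are added across eleven concentrations, and incubated 72 hours before ATP is quantified by luminescence.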

Test [12] can be described thus: HPAF-II 24hr Apoptosis Induction qHTS against the NCATS CANVASS Library (AID 1347356). In outline:
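Cells seeded at 500 per well, then compounds pin-transferred in an 11-point concentration series. After 24 hours at 37 degrees C, Caspase-Glo 3/7 was added and luminescence measured following 15 min at room temperature.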

Test [13] in a line: HPAF-II 12hr Apoptosis Induction qHTS against the NCATS CANVASS Library (AID 1347358). In outline: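 Cells plated at 500 per well are dosed with compound and incubated 12 hours at 37 degrees C. Caspase-Glo 3/7 reagent is added and, after 15 min at room temperature, luminescence proportional to caspase activity is measured.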
Test [14] in a line: HEK293 24hr Apoptosis Induction qHTS against the NCATS CANVASS Library (AID 1347359). In outline: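 Caspase-3/7 activation measured as luminescence from the DEVD-based Caspase-Glo reagent, 15 min at room temperature, following 24-hour compound treatment of HEK293 cells.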
Test [15] is described as follows: HPAF-II 18hr Apoptosis Induction qHTS against the NCATS CANVASS Library (AID 1347360). In outline:
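HPAF-II cells at 500/well were exposed for 18 h at 37 C to an 11-point compound series. Caspase-3/7 activity was read by Caspase-Glo luminescence after 15 min at RT.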

The target in test [16] is Luciferin 4-monooxygenase (Photinus pyralis) (UniProt P08659). As to the kind of experiment: Firefly luciferase counterscreen qHTS: Assay Interference Panel against the NCATS CANVASS Library (AID 1347363). Further: series mostly up to about 57 µM. In a few lines:
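Luminescence inhibition readout: compounds (11-point qHTS) sat 15 min at room temperature with substrate mix (0.013 mM luciferin and ATP), then firefly luciferase was added and signal read 5 min later.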
Background: A counterscreen serves to expose hits that act by an unwanted route or on another target.

A short description of test [17]: qHTS for ATAD5 Agonist screened against the NCATS CANVASS Library (AID 1347367).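 Further: luciferase reporter driven by ATAD5 which rises upon DNA damage.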 In a few lines: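 Luciferase reporter under ATAD5 control, stably integrated in HEK293T cells (2000/well). Compounds (11 points) incubated 16 h at 37C; viability read first by CellTiter-Fluor, then luminescence reporting ATAD5 activation. MMS positive control.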
A short description of test [18]: MCF7 Cancer Cell Toxicity qHTS against the NCATS CANVASS Library (AID 1347369). In outline:
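MCF7 cells (500/well) were exposed 72 h at 37 °C to compounds in an 11-point series. Viability was read as ATP content by CellTiterGlo luminescence.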

Test [19] can be described thus: J3T Cancer Cell Toxicity qHTS against the NCATS CANVASS Library (AID 1347371). In outline:
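Luminescence from CellTiterGlo, reporting cellular ATP, serves as the viability measure after 72 hr compound treatment of J3T canine glioma cells seeded at 500 cells/well.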

Test [20] can be described thus: qHTS for Inflammasome Signaling Inhibitors: IL-1-beta AlphaLISA screen against the NCATS CANVASS Library (AID 1347379).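 Further: human THP-1 cells primed with LPS then triggered with ATP.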 In outline:
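Secreted IL-1B from human THP-1 cells quantified by AlphaLISA 16 hr after compound addition (final up to 57.5 uM). A 1 hr compound pretreatment preceded inflammasome activation with 250 ng/mL LPS plus 1.25 mM ATP (final).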

Chain of Luciferin 4-monooxygenase (Photinus pyralis) (P08659 whole entry, looked up): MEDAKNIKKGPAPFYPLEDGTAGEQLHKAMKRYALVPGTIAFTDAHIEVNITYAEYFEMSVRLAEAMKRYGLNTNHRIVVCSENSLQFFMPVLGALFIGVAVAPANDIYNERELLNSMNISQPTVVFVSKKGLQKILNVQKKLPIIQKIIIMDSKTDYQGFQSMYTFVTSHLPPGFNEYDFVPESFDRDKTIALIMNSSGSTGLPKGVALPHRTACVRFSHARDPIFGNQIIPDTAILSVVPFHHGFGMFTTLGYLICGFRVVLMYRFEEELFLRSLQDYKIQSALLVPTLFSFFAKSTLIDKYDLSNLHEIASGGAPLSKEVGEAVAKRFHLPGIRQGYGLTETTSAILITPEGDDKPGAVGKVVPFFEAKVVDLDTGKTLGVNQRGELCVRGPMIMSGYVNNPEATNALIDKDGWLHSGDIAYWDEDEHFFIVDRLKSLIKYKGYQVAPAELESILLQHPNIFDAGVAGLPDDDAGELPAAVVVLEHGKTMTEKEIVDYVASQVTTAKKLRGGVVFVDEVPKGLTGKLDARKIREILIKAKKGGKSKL

On to `OC[C@H]1OC([S-])[C@H](O)[C@@H](O)[C@H]1O.[Au+]` (stereo not given in full), for which the Potency result in [1] is “inactive”.

Consider `CNC(=O)[C@H]1O[C@H](n2cnc3c(NCc4cccc(I)c4)nc(Cl)nc32)[C@@H](O)[C@@H]1O`, for which the Potency in [2] and in test [3] was greater than 46 µM throughout. The Potency result in test [4] and in test [1] was “inactive” in each case.

In the case of `Cc1cccc(CCN2CCC(C(=O)c3ccc(NS(C)(=O)=O)cc3)CC2)n1`, the Potency entry in test [4] and in test [1] was “inactive” in each case.

In the case of `COc1ccc2cccc(N3CCN(CCNC(=O)c4ccc(F)cc4)CC3)c2c1`, the Potency in [2] and in test [3] was greater than 46 µM each time. The Potency result in test [4] and in test [1] was “inactive” throughout.

Regarding `CC(C)NC[C@@H](O)COc1ccccc1-n1cccc1`, the Potency in test [2] and in test [3] was greater than 46 µM each time. Also, the Potency entry in [4] and in [1] was “inactive” in each case.

For the compound `O=C1CC2(CCCC2)CC(=O)N1CCCCNC[C@H]1COc2ccccc2O1`, the Potency in test [2] and in test [3] was greater than 46 µM throughout. For the same compound, the Potency result in [4] and in [1] was “inactive” in each case.

Regarding `O=C1c2ccccc2C(Cc2ccnc(F)c2)(Cc2ccnc(F)c2)c2ccccc21`, the Potency result in [1] was “inactive”.

`O=C(Nc1cc(C(=O)Nc2ccc(S(=O)(=O)O)cc2S(=O)(=O)O)cc(C(=O)Nc2ccc(S(=O)(=O)O)cc2S(=O)(=O)O)c1)Nc1cc(C(=O)Nc2ccc(S(=O)(=O)O)cc2S(=O)(=O)O)cc(C(=O)Nc2ccc(S(=O)(=O)O)cc2S(=O)(=O)O)c1`: the Potency result in test [4] was “inactive”.

Take `O=C(Nc1ccc(C(=O)Nc2ccc(C(=O)Nc3ccc(S(=O)(=O)O)c4cc(S(=O)(=O)O)cc(S(=O)(=O)O)c34)cc2)cc1)Nc1ccc(C(=O)Nc2ccc(C(=O)Nc3ccc(S(=O)(=O)O)c4cc(S(=O)(=O)O)cc(S(=O)(=O)O)c34)cc2)cc1`: the Potency entry in test [4] was “inactive”.

In the case of `COc1cc(/C=C2/C(=O)N(c3ccc(O)cc3C(=O)O)[C@H](c3ccc(O)c(OC)c3)C2C(=O)Nc2ccc(O)cc2C(=O)O)ccc1O` (stereo not given in full), the Potency in test [5] was 6.97 µM (active). Further, the Potency result in test [6], in test [7], in test [8], in test [9], in test [10] and in test [11] was “inactive” each time. Further, the Potency entry in test [13], in test [14], in test [15], in [16], in test [17] and in [18] was “inactive” each time. Moreover, the Potency result in test [19] and in [20] was “inactive” throughout. The call in [12] was inactive.

Consider `CCC1=C2CCCN3C(=O)O[C@H]([C@H]1OC(C)=O)[C@H]23`, for which the Potency entry in test [5], in [6], in [7], in [8], in test [9] and in [10] was “inactive” throughout. Further, the Potency entry in test [11], in test [13], in test [14], in test [15], in test [16] and in [17] was “inactive” each time. Also, the Potency result in test [18], in test [19] and in test [20] was “inactive” each time. The outcome in test [12] was inactive.

With `CC1=CC[C@@]2(C[C@@H]1O)[C@@H](C(=O)O)CC[C@H]2C(C)C`, the Potency result in [5], in [6], in [7], in test [8], in test [9] and in [10] was “inactive” in each case. For the same compound, the Potency result in test [11], in [13], in test [14], in test [15], in [16] and in test [17] was “inactive” throughout. Moreover, the Potency entry in [18], in test [19] and in [20] was “inactive” throughout. The outcome in test [12] was inactive.
